Test [1] in a line: stimulators of insulin release from INS-1E, primary screen, cell-based, 5 mM glucose, NPC library (AID 1117329). The note with it: rat INS-1E insulin secretion, at 10 µM, stronger effect = higher value.
Test [2] in a line: growth inhibition of GSK3B-pretreated HCT116 cells – cell-based, CellTiter-Glo, 0.2 to 20 µM (AID 1117336;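 active = compounds lowering colon cancer cell viability after pretreatment blocking the GSK3B kinase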). The note with it: HCT116 viability after GSK3B inhibitor, at 20 µM, stronger effect = higher value. For orientation: In ATP-based viability assays light output follows the ATP content of the culture.
Test [3] can be described thus: inhibition of endothelial tube formation, primary screen, imaging, VEGF stimulated, CD31 staining, tube area, NPC library (AID 1117340;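 active = compound that reduces growth-factor-driven endothelial tube area in a mixed cell culture, no cutoff stated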). The conditions noted are these: VEGF-stimulated ADSC/ECFC co-culture, at 10 µM, stronger effect = higher value.
Test [4] can be described thus: glucagon-like peptide 1 release enhancers, primary assay, NCI-H716 cell line, NPC library (AID 1117341;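 active = compound raises GLP1 secretion from the human gut endocrine cells, with no numeric limit stated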). The note with it: NCI-H716 cells, at 10 µM, stronger effect = higher value.
Test [5] is described as follows: HCT116 colon cancer cell growth inhibition, primary screen, CellTiter-Glo luminescence, NPC library (AID 1117342;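 active = compounds that lower survival of HCT116 colon cancer cells in the luminescence readout, no numeric limit stated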). The note with it: at 20 µM (top of the series).
Test [6] is described as follows: CellTiter-Glo luminescent readout of SW480 viability loss, NPC library primary (AID 1117343;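 active = compounds that lower viability of the colon cancer cells in the luminescence readout, with no numeric limit stated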). The conditions noted are these: CellTiter-Glo luminescence; at 20 µM (top of the series).
Test [7] in a line: decreased DLD-1 cellular survival, CellTiter-Glo luminescent readout, NPC compound collection, primary HTS (AID 1117346;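 active = compounds that lower survival of DLD-1 colon cancer cells in the luminescence readout, no cutoff given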). The note with it: DLD-1 viability, CellTiter-Glo luminescence; at 20 µM (top of the series).
Test [8] concerns the target 6-phosphogluconate dehydrogenase, decarboxylating (Homo sapiens) (UniProt P52209). In words: 6PGD enzyme inhibitors, primary screen, biochemical, human, recombinant enzyme, NADPH absorbance (AID 1159550;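 active = at least 20% inhibition of 6-phosphogluconate dehydrogenase activity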). The conditions noted are these: recombinant 6PGD, NADPH absorbance 341 nm; at 10 µM; stronger effect = higher value.
Test [9] can be described thus: differential killing of epithelial or mesenchymal cells, primary screen, imaging, PC-3E GFP, TEM4-18 mCherry, co-culture (AID 1345086;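 active = compounds killing one labelled cell type while sparing the other, by normalised counts and ratio limits, not self-fluorescent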;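 for all read-outs here: cells exposed to compound for 72 h before imaging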;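 for red/green cell ratio (normalised): normalised mesenchymal count divided by normalised epithelial count so high means epithelial killing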). The conditions noted are these: imaging cell counts, at 1 µM; for red/green cell ratio (normalised): actives lie on both sides, counts scaled to control wells, 1 = unselective.
[10] abbreviates: measured here: epithelial PC-3E GFP cell survival.
Where [11] appears, read: measured here: mesenchymal TEM4-18 mCherry cell survival.

Data on 15 compounds can be found in PubChem BioAssay.

Calls of active or inactive are those of the source.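 Rule for the calls, unless noted: active = compound raises insulin release from rat beta cells at 5 mM glucose, no numeric limit stated; inactive = the rest.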

Chain of 6-phosphogluconate dehydrogenase, decarboxylating (Homo sapiens) (P52209 whole entry, looked up): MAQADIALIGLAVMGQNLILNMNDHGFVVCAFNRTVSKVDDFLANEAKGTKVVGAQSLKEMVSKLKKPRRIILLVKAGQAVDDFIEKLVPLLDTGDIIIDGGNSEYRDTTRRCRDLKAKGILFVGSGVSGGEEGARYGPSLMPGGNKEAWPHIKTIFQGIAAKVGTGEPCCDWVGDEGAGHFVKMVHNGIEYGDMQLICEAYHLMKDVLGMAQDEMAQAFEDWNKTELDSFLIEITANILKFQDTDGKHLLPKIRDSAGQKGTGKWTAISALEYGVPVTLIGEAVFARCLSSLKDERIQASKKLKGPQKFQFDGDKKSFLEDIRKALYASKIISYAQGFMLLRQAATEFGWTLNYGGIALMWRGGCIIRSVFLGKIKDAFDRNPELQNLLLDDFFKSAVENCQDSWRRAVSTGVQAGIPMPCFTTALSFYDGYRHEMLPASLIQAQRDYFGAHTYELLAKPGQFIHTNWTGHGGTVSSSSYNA

`NCCS`: in test [1], the insulin secretion stimulation was 2.9% (inactive). Besides, the viability decrease in [2] is -8.4% (inactive). Besides, in [3], the tube area decrease is -3.5% (inactive). The GLP1 secretion stimulation in test [4] was -3.8% (inactive). For the same compound, in test [5], the inhibition of viability is 2.53% (inactive). For the same compound, the viability decrease (inhibition) in test [6] was -332% (inactive); in [7], -14.1% (inactive). For the same compound, the inhibition (commonly the relative decrease from the control value, in per cent) in test [8] is -14% (inactive). The red/green cell ratio (normalised) in test [9] is 1.27 (inactive). Moreover, the normalised cell number turned out to be 0.91 in test [9] (setting [10]) and 1.16 in [9] (setting [11]).
For `CN(C)CCCN1c2ccccc2Sc2ccccc21`, the insulin secretion stimulation in test [1] is 14.5% (inactive). Also, the viability decrease in test [2] is -76.1% (inactive). The tube area decrease in [3] is 12.3% (inactive). The GLP1 secretion stimulation in test [4] is 9.2% (inactive). In test [5], the inhibition of viability is 39.3% (inactive). Besides, the viability decrease (inhibition) in test [6] is 95.8% (active); in test [7] it was 14.3% (inactive). Besides, in test [8], the inhibition was 6.03% (inactive). Moreover, the red/green cell ratio (normalised) in test [9] was 1.19 (inactive). Besides, the normalised cell number in test [9] (setting [10]) stood at 1.03; in test [9] (setting [11]), 1.24.
On to `Nc1ccc(S(=O)(=O)NC(=O)c2ccccc2)cc1`, for which the insulin secretion stimulation in test [1] is -1.7% (inactive). Besides, the viability decrease in test [2] was -10.1% (inactive). Moreover, in [3], the tube area decrease was -16.9% (inactive). Also, the GLP1 secretion stimulation in test [4] is 0.6% (inactive). In addition, in [5], the inhibition of viability was 0.2% (inactive). The viability decrease (inhibition) was -9.5% (inactive) in test [6] and -14.3% (inactive) in [7]. In addition, the inhibition in [8] is -6.69% (inactive). Also, the red/green cell ratio (normalised) in test [9] is 1.62 (inactive). The figures for the normalised cell number in [9] (setting [10]) and in test [9] (setting [11]) were 0.9 and 1.46, respectively.
On to `Nc1ccc(C(=O)Oc2ccccc2)c(O)c1`, for which, in test [1], the insulin secretion stimulation was 0.9% (inactive). Moreover, the viability decrease in [2] is -26.7% (inactive). Moreover, the tube area decrease in [3] was 4.5% (inactive). The GLP1 secretion stimulation in test [4] is 0.7% (inactive). The inhibition of viability in test [5] was 3% (inactive). In addition, the viability decrease (inhibition) in [6] was -17.2% (inactive); in test [7], 17.2% (inactive). The inhibition in test [8] is -7.23% (inactive). Also, in [9], the red/green cell ratio (normalised) was 1.06 (inactive). Besides, the normalised cell number in [9] (setting [10]) is 0.61; in [9] (setting [11]), 0.65.
Take `CC(=O)Nc1c(I)cc(I)c(C(=O)O)c1I`: the insulin secretion stimulation in test [1] is 0.6% (inactive). In [2], the viability decrease was -43.4% (inactive). Also, in test [3], the tube area decrease was 34.2% (inactive). In addition, the GLP1 secretion stimulation in test [4] is 0.7% (inactive). In addition, in [5], the inhibition of viability is 4.5% (inactive). In addition, the viability decrease (inhibition) in test [6] is -4.3% (inactive); in [7] it was 0.1% (inactive). For the same compound, the inhibition in test [8] is -3.44% (inactive). Further, the red/green cell ratio (normalised) in test [9] is 0.94 (inactive). The normalised cell number was found to be 1.19 in test [9] (setting [10]) and 1.12 in [9] (setting [11]).
Take `O=C(OCC(O)CO)c1ccccc1Nc1ccnc2cc(Cl)ccc12` (stereo not given): the insulin secretion stimulation in test [1] was 6.1% (inactive). Also, in [2], the viability decrease is 53.3% (active). Also, the tube area decrease in test [3] is -3.6% (inactive). Besides, in [4], the GLP1 secretion stimulation is -2.3% (inactive). Moreover, in [5], the inhibition of viability is 38.5% (inactive). In addition, the results for the viability decrease (inhibition) in test [6] and in test [7] were 53.8% (active) and 6.3% (inactive), respectively. The inhibition in test [8] was 11.2% (inactive). The red/green cell ratio (normalised) in test [9] is 0.94 (inactive). Also, the normalised cell number in test [9] (setting [10]) turned out to be 0.84; in test [9] (setting [11]), 0.79.
`O=C(O)c1ccccc1OP(=O)(O)O`: the insulin secretion stimulation in [1] was 0.8% (inactive). The viability decrease in [2] was -21.3% (inactive). The tube area decrease in [3] is -18.8% (inactive). Also, in [4], the GLP1 secretion stimulation was 1.7% (inactive). The inhibition of viability in test [5] is 1.07% (inactive). Moreover, the viability decrease (inhibition) in test [6] is 6.6% (inactive); in [7], -7.1% (inactive). Also, the inhibition in [8] was -2.26% (inactive). Besides, the red/green cell ratio (normalised) in test [9] was 0.9 (inactive). Besides, the values for the normalised cell number in test [9] (setting [10]) and in test [9] (setting [11]) were 1.17 and 1.05, respectively.
`O=C(O)c1cc(=O)c2ccccc2o1`: the insulin secretion stimulation in test [1] is -2.1% (inactive). For the same compound, in [2], the viability decrease is -1.35% (inactive). Moreover, the tube area decrease in test [3] was -2.1% (inactive). Besides, the GLP1 secretion stimulation in [4] was 3.7% (inactive). Further, in test [5], the inhibition of viability is -9.2% (inactive). In addition, the viability decrease (inhibition) was 6.8% (inactive) in test [6] and 1.75% (inactive) in test [7]. For the same compound, the inhibition in test [8] was -2.11% (inactive). For the same compound, the red/green cell ratio (normalised) in test [9] is 0.88 (inactive). Besides, the figures for the normalised cell number in test [9] (setting [10]) and in [9] (setting [11]) were 0.88 and 0.78, respectively.
Turning to `COc1cc(OC)cc(OC)c1`, the insulin secretion stimulation in [1] was 2.1% (inactive). Further, the viability decrease in [2] was -6.5% (inactive). Also, the tube area decrease in test [3] is 7.3% (inactive). The GLP1 secretion stimulation in test [4] was -0.4% (inactive). Also, the inhibition of viability in test [5] was -3.13% (inactive). Besides, the viability decrease (inhibition) in test [6] was -10.2% (inactive); in test [7], -8.5% (inactive). Besides, in test [8], the inhibition was 14.4% (inactive). For the same compound, the red/green cell ratio (normalised) in test [9] was 0.87 (inactive). Moreover, the figures for the normalised cell number in [9] (setting [10]) and in test [9] (setting [11]) were 1.26 and 1.09, respectively.
With `COc1ccccc1OCC(O)CO` (stereo not given), in [1], the insulin secretion stimulation is -0.3% (inactive). For the same compound, the viability decrease in test [2] is -2.1% (inactive). The tube area decrease in [3] is -23.8% (inactive). Further, in [4], the GLP1 secretion stimulation is 1.3% (inactive). Besides, the inhibition of viability in test [5] was -1.2% (inactive). Further, the viability decrease (inhibition) in test [6] is 17.6% (inactive); in [7] it was -4.85% (inactive). In addition, the inhibition in test [8] was 12.6% (inactive). Besides, the red/green cell ratio (normalised) in test [9] is 1.05 (inactive). Further, the figures for the normalised cell number in test [9] (setting [10]) and in test [9] (setting [11]) were 1.11 and 1.17, respectively.
Consider `Cc1cc(CC(=O)O)n(C)c1C(=O)c1ccc(Cl)cc1`, for which the insulin secretion stimulation in test [1] was 2.6% (inactive). In [2], the viability decrease is -27.2% (inactive). The tube area decrease in [3] is 15.1% (inactive). In addition, the GLP1 secretion stimulation in test [4] is -1.1% (inactive). In test [5], the inhibition of viability was 1.13% (inactive). Further, the viability decrease (inhibition) in [6] is 14.7% (inactive); in test [7], -17.6% (inactive). Moreover, in test [8], the inhibition is -4.85% (inactive). Moreover, the red/green cell ratio (normalised) in test [9] is 0.89 (inactive). The normalised cell number in test [9] (setting [10]) came out at 1.1; in test [9] (setting [11]), 0.98.
For the compound `O=C(O)c1cc(O)c(O)c(O)c1`, the insulin secretion stimulation in [1] is -0.6% (inactive). Further, the viability decrease in test [2] was 44.8% (inactive). Moreover, the tube area decrease in [3] was -2.4% (inactive). The GLP1 secretion stimulation in [4] was 5.1% (inactive). The inhibition of viability in test [5] was 1.3% (inactive). Moreover, the viability decrease (inhibition) was 36.1% (inactive) in test [6] and 39.5% (inactive) in [7]. The inhibition in test [8] is 3.08% (inactive). Moreover, the red/green cell ratio (normalised) in test [9] was 0.96 (inactive). The normalised cell number in test [9] (setting [10]) was found to be 1.14; in test [9] (setting [11]), 1.09.
On to `CCCCOc1ccc(OCCCN2CCOCC2)cc1`, for which the insulin secretion stimulation in test [1] is 0.6% (inactive). Besides, the viability decrease in test [2] is -10.8% (inactive). Besides, the tube area decrease in test [3] was 15.4% (inactive). Further, the GLP1 secretion stimulation in test [4] is -1.7% (inactive). Also, in test [5], the inhibition of viability was 24.8% (inactive). The viability decrease (inhibition) is 46.8% (inactive) in test [6] and 22.7% (inactive) in test [7]. Besides, the inhibition in [8] was -17.9% (inactive). The red/green cell ratio (normalised) in test [9] was 0.85 (inactive). Further, the results for the normalised cell number in test [9] (setting [10]) and in test [9] (setting [11]) were 1.15 and 0.98, respectively.
As for `CN1CCN(CC(=O)N2c3ccccc3C(=O)Nc3cccnc32)CC1`, in test [1], the insulin secretion stimulation is -1.3% (inactive). Besides, the viability decrease in [2] is -6.7% (inactive). In test [3], the tube area decrease is 7.8% (inactive). Also, the GLP1 secretion stimulation in test [4] is -0.5% (inactive). Further, in test [5], the inhibition of viability is -2.2% (inactive). Also, the viability decrease (inhibition) is -14.1% (inactive) in test [6] and 5.4% (inactive) in test [7]. In addition, in test [8], the inhibition is 7.85% (inactive). Further, the red/green cell ratio (normalised) in test [9] is 0.9 (inactive). The normalised cell number in [9] (setting [10]) amounted to 1.08; in [9] (setting [11]), 0.97.
`Cc1cc(-c2ccccc2)nnc1NCCN1CCOCC1`: the insulin secretion stimulation in [1] was -1.9% (inactive). The viability decrease in test [2] is -42.6% (inactive). For the same compound, the tube area decrease in test [3] is 6.8% (inactive). In [4], the GLP1 secretion stimulation was 0.4% (inactive). In addition, the inhibition of viability in test [5] is 6.4% (inactive). The viability decrease (inhibition) in test [6] is 12.4% (inactive); in test [7], -6.5% (inactive). Also, the inhibition in test [8] is 3.56% (inactive). Also, in test [9], the red/green cell ratio (normalised) is 1.08 (inactive). Also, the normalised cell number in test [9] (setting [10]) worked out at 1.01; in test [9] (setting [11]), 1.08.
